NadD inh: inhibitors of S. aureus NadD, primary screen, biochemical, colorimetric, uHTS. purified NadD enzyme, colorimetric absorbance read-out. inhibition, % at 20 µM. 360,000 compounds, 0.78% hits. AID 602399, 2012; in the data active = inhibition above about 26%
UBC9 SUMO inh: inhibitors of in vitro SUMOylation cascade, primary screen, biochemical, HTRF, uHTS; HTRF SUMOylation assay, SAE1/SAE2 + UBC9; inhibition, % at 35 µM; 290,000 compounds, 0.36% hits; AID 2006, 2009; in the data active = inhibition above about 50%, passing the limit was not always enough
pCIP destab: p/CIP-EGFP fusion destabilizers, primary screen, fluorescence, F442A cells; Q05BA5; 16 h; decrease of EGFP signal, % at 10 µM; 290,000 compounds, 0.01% hits;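 active = EGFP signal decrease of at least 30% at 10 µM or well 3 SD below plate mean, unless failing retest; inactive = the rest, including hits failing retest or dose response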
PHOSPHO1 block: PubChem AID 1565 | recombinant PHOSPHO1, absorbance phosphatase assay | 290,000 compounds, 1.1% hits | Phosphoethanolamine/phosphocholine phosphatase (Homo sapiens), Q8TCT1 | inhibition, % at 13.3 µM; in the data active = inhibition above about 60%
Target sequence (Q8TCT1 whole entry, looked up): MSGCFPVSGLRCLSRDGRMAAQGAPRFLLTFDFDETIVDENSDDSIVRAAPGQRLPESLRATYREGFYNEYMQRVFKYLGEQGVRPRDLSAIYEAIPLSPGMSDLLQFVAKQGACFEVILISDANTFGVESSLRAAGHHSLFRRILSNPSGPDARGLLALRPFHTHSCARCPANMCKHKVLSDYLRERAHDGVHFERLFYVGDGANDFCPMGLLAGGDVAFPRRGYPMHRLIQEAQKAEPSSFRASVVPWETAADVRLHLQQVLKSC
Hits are given with their value; n = inactive; x = not tested or not shown. An excerpt weighted towards active compounds, which were near 1.8% of everything screened.

SMILES	NadD inh	UBC9 SUMO inh	pCIP destab	PHOSPHO1 block
CCn1c(SCC(=O)N(Cc2ccccc2)C2CCS(=O)(=O)C2)nc2ccccc2c1=O (centres undefined)	n	n	n	63
Cc1ccc(NC(=O)CCCc2nc3ccccc3c(=O)[nH]2)c(Cl)c1	n	x	x	x
CCCCn1c(N)c(N(Cc2ccccc2OC)C(=O)C(C)Oc2cccc(Cl)c2)c(=O)[nH]c1=O (centres undefined)	n	x	x	x
COc1ccc(CCn2c(=N)c(C(=O)NCC3CCCO3)cc3c(=O)n4ccccc4nc32)cc1OC (centres undefined)	n	n	n	n
COc1cc(/C=N/N=C2/NC(=O)C(c3ccccc3)S2)ccc1O (centres undefined)	n	n	n	67
CC1CSc2nc3sc4c(c3c(=O)n21)CCCC4 (centres undefined)	n	n	n	67.1
CCOC(=O)c1c(CN2CCN(CCO)CC2)n(C)c2cc(Br)c(OC)cc12	n	n	n	n
O=C(CSc1ccc(-c2nc3ccccc3[nH]2)cn1)Nc1ccc(S(=O)(=O)N2CCCC2)cc1	n	n	n	n
Cc1[nH]n(-c2nc(-c3ccc(Cl)cc3)cs2)c(=O)c1N=Nc1ccc(O)cc1	37	n	n	n
Cc1n[nH]c(=S)n(/N=C/c2cccc([N+](=O)[O-])c2)c1=O	n	n	n	n
COc1cc(/C=N/n2c(=S)[nH]nc(C)c2=O)cc([N+](=O)[O-])c1O	n	n	n	64
Cc1ccc2nc3c(cc(C(=O)NC4CCS(=O)(=O)C4)n3Cc3ccccc3)c(=O)n2c1 (centres undefined)	n	n	n	61.6
CC1CCCC(N2CCN(C(=O)c3ccccc3F)CC2)C1 (centres undefined)	n	n	n	n
Clc1ccc(-n2nnnc2SCc2c(-c3ccccc3)nc3sccn23)cc1	n	n	n	97.5
O=C(NC1CCS(=O)(=O)C1)c1cc2c(=O)n3ccccc3nc2n1Cc1ccccc1 (centres undefined)	n	x	x	x
COc1ccc(-n2nnnc2Sc2ccc(S(=O)(=O)N3CCOCC3)cn2)cc1	n	n	n	85
CCCCC1CCC(C(=O)Nc2ccc(S(=O)(=O)Nc3nccs3)cc2)CC1 (centres undefined)	33	n	n	n
Cc1ccc(NCc2n[nH]c(=S)n2-c2ccccc2)cc1	n	n	n	n
O=P1(O)Cc2ccccc2-c2ccccc21	n	x	x	x
COCc1n[nH]c(=S)n1-c1cccc2ccccc12	n	n	n	73.8
C#CCN(CC(=O)OCC)S(=O)(=O)CCNC1CC1	n	x	x	x
CCC[n+]1c(C)sc2c3c(ccc21)CCCC3	44.5	n	n	n
CC(C)(C)c1ccc(C(=O)CCCSC2=C(C#N)C(c3ccco3)C3=C(CCCC3=O)N2)cc1 (centres undefined)	n	n	n	71
Cc1cc(C)nc(SCC(=O)NC2=NN=C(c3ccc(Br)cc3)CS2)n1	n	n	n	n
CCOC(=O)NCc1ccc2[nH]c(C)cc2c1	n	n	n	n
SMILES	NadD inh	UBC9 SUMO inh	pCIP destab	PHOSPHO1 block
CC(NC(=O)c1ccc(-c2ccccc2)cc1)C(c1ccccc1)N1CCOCC1 (centres undefined)	n	x	x	x
O=C1NC[C@@H](CCCCN2CCN(CCc3ccc(O)cc3)C(=O)C2=O)N(CCC2CCCCC2)C1=O	n	x	x	x
O=C(NCc1n[nH]c(=S)n1-c1ccc(F)cc1)c1ccc(S(=O)(=O)N2CCCC2)cc1	n	n	n	96
Cc1ccc(NC(=S)C2=C(O)c3sccc3N(C)S2(=O)=O)cc1	n	n	n	76
Cc1ccc(C)c(N2CCN(C(=O)CCn3c(=S)[nH]c4cc5c(cc4c3=O)OCO5)CC2)c1	n	n	n	70.2
COc1ccc(NC(=O)Nc2ccc3c(c2)C(=O)N([C@H](C)CO)C[C@H](C)[C@@H](CN(C)Cc2ccc(Cl)c(Cl)c2)OCCCC[C@@H](C)O3)cc1	39.6	x	x	x
CCOC(=O)c1csc(-c2ccc(COC(=O)c3ccccc3)o2)n1	n	x	x	x
CCOC1=C/C(=C/c2c(N)n3nc(-c4ccccc4)sc3nc2=O)C=CC1=O	43	n	n	n
N/C(=N\OS(=O)(=O)c1ccccc1)c1ccccn1	n	n	n	78.6
C=CCc1cc(Cl)ccc1OCCOCCNC(C)(C)C	n	n	n	62.9
Cc1c(-c2cc(C(=O)O)on2)cnn1C	n	n	n	n
CC(C)OCCCn1c(=S)[nH]c2cc3c(cc2c1=O)OCO3	n	n	n	88.3
CCOC(=O)C1(Cc2cccc(Cl)c2)CCCN(C(=O)c2ccco2)C1 (centres undefined)	n	n	n	n
O=c1[nH]cc(N=Cc2cc(Cl)cc(Cl)c2O)c(=O)[nH]1	n	56.7	n	n
CCOC(=O)C1(Cc2cccc(OC)c2)CCCN(Cc2nccn2CC)C1 (centres undefined)	n	n	n	60.1
CC(C)(C)OC(=O)N1CCC(C(=O)Nc2ccc(C(=O)NCCc3ccccc3)cc2)CC1	n	x	x	x
CC[C@H](C)[C@@H](CO)NC(=O)[C@H]1O[C@@H](n2ccc(=O)[nH]c2=O)[C@H](O)[C@@H]1O	n	x	x	x
O=C(N/C(=C/c1cccs1)C(=O)N1CCOCC1)c1cccs1	n	n	n	60
Cc1cc(=O)n2[nH]cnc2n1	n	n	n	n
